Test system: Vero E6 infected with SARS-CoV-2
Assay: inhibition of SARS-CoV-2 cytopathic effect; higher = more antiviral protection, active = above 15
Settings: 48 h

Measured: inhibition of SARS-CoV-2 cytopathic effect

Cc1ccccc1-c1cc(N2CCN(C)CC2)ncc1N(C)C(=O)C(C)(C)c1cc(C(F)(F)F)cc(C(F)(F)F)c1 [netupitant]
inactive: 1 nM 0.76% | 8.33 nM 0.01% | 100 nM -1.38% | 833.33 nM -1.26% | 10000 nM 8.28%

Oc1cc(O)c2cc(O)c(-c3cc(O)c(O)c(O)c3)[o+]c2c1 [delphinidin]
inactive: 1 nM -3.03% | 8.33 nM -3.65% | 100 nM -0.94% | 833.33 nM -1.2% | 10000 nM -3.76%

CC(C)(C)c1ccc(S(=O)(=O)NCc2ccc(C(=O)Nc3cccnc3)cc2)cc1
inactive: 1 nM 1.28% | 8.33 nM 0.01% | 100 nM -0.96% | 833.33 nM -2.95% | 10000 nM -10.9%

NC(=O)[C@@H](CCC(F)(F)F)N(Cc1ccc(-c2ncon2)cc1F)S(=O)(=O)c1ccc(Cl)cc1 [avagacestat]
inactive: 1 nM 0.74% | 8.33 nM -2.98% | 100 nM -5.03% | 833.33 nM -4.21% | 10000 nM -6.12%

CN1CCC(=C2c3ccccc3CC(=O)c3sccc32)CC1 [ketotifen]
inactive: 1 nM 1.19% | 8.33 nM 4.8% | 100 nM 2.53% | 833.33 nM 1.27% | 10000 nM -3.64%

CC(C)N1CCN(c2ccc(OCC3COC(Cn4cncn4)(c4ccc(Cl)cc4Cl)O3)cc2)CC1 (stereo not given) [terconazole]
inactive: 1 nM 1.55% | 8.33 nM 0.07% | 100 nM 4.2% | 833.33 nM -1.24% | 10000 nM 11.5%

Brc1ccc(NC2C3CC4CC(C3)CC2C4)cc1 (stereo not given) [bromantan]
inactive: 1 nM -1.24% | 8.33 nM -0.71% | 100 nM -0.8% | 833.33 nM 0.76% | 10000 nM 1.67%

Cc1ccccc1NC(=O)Nc1ccc(CC(=O)N(C)[C@@H](CC(C)C)C(=O)NCC[C@H](NC(=O)[C@@H]2CCCN2S(=O)(=O)c2cc(Cl)cc(Cl)c2)C(=O)O)cc1
inactive: 1 nM -1.88% | 8.33 nM 0.66% | 100 nM -0.65% | 833.33 nM 0.17% | 10000 nM -3.63%

C[C@H]1O[C@H](O[C@H]2[C@H](O)[C@@H](O)[C@@H](O[C@H]3[C@H](O)[C@@H](O)C(O)O[C@@H]3CO)O[C@@H]2CO)[C@H](O)[C@@H](O)[C@@H]1N[C@H]1C=C(CO)[C@@H](O)[C@H](O)[C@H]1O (stereo not given in full) [acarbose]
inactive: 1 nM 0.51% | 8.33 nM 1.35% | 100 nM -0.08% | 833.33 nM -0.03% | 10000 nM -0.32%

Cc1n[nH]c2ccc(-c3cncc(OC[C@@H](N)Cc4ccccc4)c3)cc12
inactive: 1 nM 1.18% | 8.33 nM 0.14% | 100 nM 4.58% | 833.33 nM 4.63% | 10000 nM -13.2%

Cc1cnc(NC(=O)Nc2cc(Br)c(C)cc2OC[C@@H]2CNCCO2)cn1
inactive: 1 nM 1.08% | 8.33 nM 0.44% | 100 nM 1.44% | 833.33 nM -2.34% | 10000 nM -10.4%

OC[C@H]1NC[C@@H](O)[C@@H](O)[C@@H]1O [1-deoxymannojirimycin]
inactive: 1 nM -5.76% | 8.33 nM 0.14% | 100 nM -0.54% | 833.33 nM 1.33% | 10000 nM -0.79%

CC(C)C[C@H](CN)CC(=O)O
inactive: 1 nM -2.46% | 8.33 nM -1.59% | 100 nM -0.55% | 833.33 nM -0.08% | 10000 nM 0.02%

C[C@]12CC[C@@H]3c4ccc(OS(=O)(=O)O)cc4CC[C@H]3[C@@H]1CCC2=O [estropipate]
inactive: 1 nM -1.99% | 8.33 nM 1.92% | 100 nM 0.66% | 833.33 nM 1.96% | 10000 nM -6.12%

CC[C@@]1(O)C(=O)OCc2c1cc1n(c2=O)Cc2cc3ccccc3nc2-1 [camptothecin]
inactive: 1 nM -1.27% | 8.33 nM 1.92% | 100 nM -1.93% | 833.33 nM -11.9% | 10000 nM -20.7%

N#CCCCSC(=N)N [kevetrin]
inactive: 1 nM -0.54% | 8.33 nM -2.73% | 100 nM -3.7% | 833.33 nM -3.14% | 10000 nM -0.14%

O=C(/C=C/c1cccc(F)c1)NC1CC1 [cinflumide]
inactive: 1 nM 2.05% | 8.33 nM 3.3% | 100 nM 0.17% | 833.33 nM 2.25% | 10000 nM 8.23%

CC[C@@]1(O)C(=O)OCc2c1cc1n(c2=O)Cc2c-1nc1cc(F)c(C)c3c1c2[C@@H](N)CC3 [exatecan-mesylate]
inactive: 1 nM -2.4% | 8.33 nM -0.39% | 100 nM -7.04% | 833.33 nM -15.8% | 10000 nM -20.5%

Clc1ccc2c(NCCNc3ccnc4cc(Cl)ccc34)ccnc2c1
inactive: 1 nM -2.64% | 8.33 nM 0.71% | 100 nM 5.21% | 833.33 nM 0.16% | 10000 nM 0%

C[C@@H](c1nc(-c2ccc(C#N)cc2)cs1)[C@](O)(Cn1cncn1)c1ccc(F)cc1F [ravuconazole]
inactive: 1 nM -0.11% | 8.33 nM -0.67% | 100 nM -0.09% | 833.33 nM -0.86% | 10000 nM 0.29%

Cc1[nH]c(/C=C2\C(=O)Nc3ccc(S(=O)(=O)Cc4c(Cl)cccc4Cl)cc32)c(C)c1C(=O)N1CCC[C@@H]1CN1CCCC1
active: 10000 nM 50.2%
inactive: 1 nM -0.63% | 8.33 nM -2.66% | 100 nM -1.94% | 833.33 nM 1.33%

COc1cc2c(cc1C(F)(F)F)N(C(=O)Nc1cc(F)cc(-c3cccnc3)c1)CC2
inactive: 1 nM 1.91% | 8.33 nM 2.35% | 100 nM 0.87% | 833.33 nM 2.32% | 10000 nM 2.45%
